Screening results deposited in PubChem BioAssay by National Center for Advancing Translational Sciences (NCATS).
Shown are actives, neighbours in structure and some others; about 21% of the full set was active somewhere.
CHX counter: counter-screen for Shiga toxin inhibitors: cycloheximide protein synthesis inhibition | cell reporter, cycloheximide protein synthesis inhibition counterscreen | max response, % | hit rate 12% among 300,000 | AID 2314; in the data active means max response mostly above about 13%, no sharp cut-off; inactive means mostly below about 14%; further: read at 38.3 µM for the half of the compounds with a filed dose; 0% is about no effect
Pf growth 48h: P. falciparum growth inhibition at 48 hours (one generation); P. falciparum luciferase growth in erythrocytes, 48 h; Potency, µM (top dose mostly 28.7 µM), for the others: top-dose activity change, negative = inhibition, usual class: inhibitors; hit rate 5.9% among 310,000; further: potency means the concentration at half of the fitted maximal effect; on the % scale 0 is the no-effect control and ±100 the full control effect
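A one-generation exposure of luciferase-tagged malaria parasites in RPMI 1640/Albumax erythrocyte culture, 37 C and 5% CO2. Inhibition is inferred from decreased luminescence after adding detection reagent.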
Pf growth 96h: inhibits malaria parasite growth, 96 h | P. falciparum luciferase reporter growth, 96 h | hit rate 6.9% among 320,000 | Potency, µM (doses to about 28.7 µM), for inactives: top-dose activity change, negative = inhibition, hits mostly inhibitors | AID 504834; further: potency means the concentration at half of the fitted maximal effect; on the % scale 0 is the no-effect control and ±100 the full control effect
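Two parasite generations (96 h, 37 C, 5% CO2) of compound exposure in infected erythrocytes (0.05% parasitemia, 2% hematocrit). Luciferase-reporter P. falciparum; decreased luminescence indicates inhibited growth, aimed at apicoplast-acting delayed death.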
Shiga toxin inh: inhibitors of Shiga toxin in Vero cells | inhibition, % at 38.7 µM | Vero cells, Shiga toxin protein synthesis inhibition reporter | hit rate 9.2% among 290,000; in the data active means inhibition mostly above about 28%, no sharp cut-off; inactive means mostly below about 43%; further: 0% is about no effect
AMA1-RON2 inh: AMA1-RON2 (P. falciparum) interaction inhibition; AlphaScreen AMA1-biotinylated RON2 peptide binding; Potency, µM (highest dose often 58.2 µM), inactives show at the top dose activity change, negative = inhibition, usual class: inhibitors; hit rate 0.2% among 360,000;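 further: potency means the concentration at half of the fitted maximal effect; 0% = vehicle wells and -100% = peptide control; nearly all actives have a fitted effect of over 45% in size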
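AMA1 (3D7) with his tag at 25 nM final met compounds first, then biotinylated RON2 peptide at 25 nM; detection used donor plus acceptor beads, 10 µg/mL apiece, read by AlphaScreen after 30 min at room temperature.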
HCV inhibitor: inhibitors of hepatitis C virus infection; Huh7.5.1 HCVcc-Cre infection, luciferase reporter, 44 h; hit rate 3.4% among 340,000; Potency, µM (highest dose often 41.8 µM), for inactives: at the top dose activity change, negative = inhibition, most hits filed as inhibitors; further: potency means the concentration at half of the fitted maximal effect; on the % scale 0 is the no-effect control and ±100 the full control effect
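HCVcc-Cre virus at an moi near 0.5 was added right after compound to cells cultured 4 h from seeding (1,000 cells/well). Luciferase activity was determined 44 h later, 15 min after substrate addition at RT.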
The depositor's hits bear a star; u = inconclusive; x = not tested or not shown; ! = not active in a repeat; [ ] = dose if it differs, or a comment. Unless noted, the call rests on the fitted dose curve; in most records, active means well fitted curve in the direction sought with a large enough effect; inconclusive means small, poorly fitted or top-dose-only effect, or another doubt; inactive means no such curve, though single readings can be large; an effect the other way counts as inactive or inconclusive.

SMILES	CHX counter	Pf growth 48h	Pf growth 96h	Shiga toxin inh	AMA1-RON2 inh	HCV inhibitor
Cc1nn(CC(=O)NC2(C)CCS(=O)(=O)C2)c(C)c1S(=O)(=O)N(C)C (stereo unspecified)	x	x	x	x	-9%	3%
O=c1[nH]c(/C=C/c2ccccn2)nc2ccccc12	56*	-28%	u	70*	13%	-5%
Cn1nc(-c2ccccc2)cc1NS(=O)(=O)c1ccc(C#N)cc1	-3	2%	-2%	6	-8%	15%
CCCN1C(=O)/C(=C/c2ccc(C)s2)NC1=S	20*	-6%	26%	38	1%	-8%
COc1ccc(-c2nc(-c3ccncc3)no2)cc1	53*	58%	101%	88*	-2%	-6%
CC(=O)c1cnc2cc(-c3ccc(Cl)cc3)nn2c1C	21*	x	45%	56*	22%	1%
CCOC(=O)NC(=O)/C(C#N)=C/c1ccc(N(C)C)cc1	36*	159%	36%	30	-8%	12%
CCOc1ccc(CCNC(=O)CCCn2nc(C)c3c(C)n(-c4ccccc4)nc3c2=O)cc1	1	-10%	13µM*	14	3%	u
COc1cc2c(cc1OC)CN(C(=O)c1ccc(S(=O)(=O)N3CCCC3)cc1)CC2	1	-14%	-20%	-10	-10%	-15%
COc1ccc(Br)c(Cn2c(C)c(C(=O)NCc3cccc([N+](=O)[O-])c3)sc2=O)c1	x	x	x	x	-12%	x
COc1ccc(S(=O)(=O)N2CCc3ccccc32)cc1C(=O)NCCc1ccccn1	6	10µM*	u	-15	-4%	21%
O=C(CSc1nc2ccccc2s1)Nc1cc(S(=O)(=O)N2CCOCC2)ccc1O	20*	16%	u	17	-15%	5%
N#Cc1c(NC(=S)NC(=O)c2ccccc2)sc2c1CCN(CCc1ccccc1)C2	-1	4.1µM*	2.6µM*	5	x	-9%
CNCc1ccccc1Sc1cccc2ccccc12	-5	u	u	-12	-11%	u
Cc1cccc(NC(=O)c2ccc(C)c(S(=O)(=O)N3CCOCC3)c2)n1	x	x	x	x	15%	-4%
Cc1onc(-c2c(Cl)cccc2Cl)c1C(=O)Nc1ccc(N2CCOCC2)cc1	-1	u	u	-5	-8%	-20%
Cc1cc(C)n(-c2nnc(N3CCN(c4ccc(F)cc4)CC3)nn2)n1	29	u	0.37µM*	-4	-6%	-11%
CCCC(=O)Nc1ccc(-c2nc3cc(C)c(C)cc3o2)c(O)c1	32*	55%	13%	52	29%	-5%
CCCOc1cc(N)ccc1C(=O)OCCN(CC)CC	x	15%	0.72µM*!	x	0%	25%
CN1CCN(Cc2cc(=O)oc3ccc(Cl)cc23)CC1	-1	-3%	13µM*	-12	-13%	-27%
COc1ccc(OCC(O)CNC(=O)c2c(-c3ccccc3)noc2C)cc1 (stereo unspecified)	-2	17%	32%	-11	-6%	-7%
Cc1c(NC(=O)c2cn3ccccc3n2)cccc1-n1cnnn1	15*	70%	50%	33	5%	-2%
CC(=O)Nc1ccc2[nH]ccc2c1	-6	28%	15%	11	2%	1%
Cc1[nH]c2ccccc2c1C(=O)/C=C/c1ccccc1	37*	33%	u	56*	-7%	u
Cc1ccc2cc(CCNS(=O)(=O)c3ccc(F)cc3)c(=O)[nH]c2c1C	0	u	19%	-14	0%	5%
SMILES	CHX counter	Pf growth 48h	Pf growth 96h	Shiga toxin inh	AMA1-RON2 inh	HCV inhibitor
O=C(COC(=O)C12CC3CC(CC(Cl)(C3)C1)C2)NCc1ccco1	-4	x	x	-9	x	x
Cc1n[nH]c(=S)n1/N=C/c1cccc(OCc2ccccc2)c1	15	2.6µM*	31%	58*	69%	-2%
O=C(N/N=C/c1cccnc1)c1ccco1	26*	58%	-1%	66*	26%	16%
c1ccc(-c2nnc3sc(CN4CCc5ccccc54)cn23)cc1	24	10µM*	u	46*	u	u
Nn1c(SCc2ccccc2)nc2ccccc21	69*	44%	83%	69*	6%	-15%
O=C(COC(=O)CSc1ccc(Cl)cc1)Nc1ccc2[nH]c(=O)[nH]c2c1	x	x	x	x	9%	10%
CCC(=O)N1CCc2cc(S(=O)(=O)NCCC(=O)Nc3ccccc3C)ccc21	-3	u	12µM*	-17	10%	7%
COc1ccc(NC(=O)[C@@H]2CC=C[C@@H]3CCN(Cc4ccc(Cl)c(Cl)c4)C(=O)[C@@H]32)cc1	x	x	x	x	1%	0.56µM*
Nc1cc(=O)[nH]c(SCC(=O)N2N=C(c3ccc(Cl)cc3)CC2c2ccco2)n1 (stereo unspecified)	11	-26%	-15%	23	-12%	-12%
COc1ccc(N2C3=C(CC4=C2CC(C)(C)CC4=O)C(=O)CC(C)(C)C3)cc1	-3	9.3µM*	13µM*	-10	-6%	u
N#Cc1ccccc1S(=O)(=O)N1CCN(C(=O)CN2CCCC2c2cccs2)CC1 (stereo unspecified)	x	9.3µM*	4.7µM*	x	-11%	1%
O=S(=O)(Nc1cccc2ccccc12)c1ccc2ccccc2c1	2	x	x	3	x	x
C[n+]1c2n(c3ccccc31)N=C(c1ccc(-c3ccccc3)cc1)CS2	-2	u	u	55	-8%	7.1µM*
COc1ccc(NC(=O)c2cccc(S(=O)(=O)NCc3ccco3)c2)c(OC)c1	x	-1%	47%	x	-20%	u
CC(=O)c1ccc(OCc2cccc(C(F)(F)F)c2)cc1O	29*	5%	u	43*	-9%	-4%
COc1ccc(C(c2nnnn2Cc2ccccc2)N2CCN(c3nc4ccccc4s3)CC2)cc1OC (stereo unspecified)	-2	10µM*	18%	13	u	u
COc1cccc(C(C(=O)NCC2CCCO2)N(C(=O)Cn2nnc3ccccc32)c2ccc(NC(C)=O)cc2)c1 (stereo unspecified)	0	u	40%	-4	-8%	9%
Cc1nc(C2CC(=O)OC23CCCCC3)cs1 (stereo unspecified)	1	-2%	10%	-14	3%	20%
CCOC(=O)[C@H]1[C@H]2COc3cc(OC)ccc3[C@@H]2N2C(=O)c3cc(OC)c(OC)cc3NC(=O)[C@@]12C	x	u	u	x	1%	-1%
Cc1c(C(=O)Nc2ccccc2C(=O)N2CCOCC2)cccc1[N+](=O)[O-]	-1	17%	12%	14	-1%	2%
CC(OC(=O)/C=C/c1ccccc1)C(=O)Nc1cccc(C#N)c1 (stereo unspecified)	x	u	33%	x	-20%	u
CCc1nc2ccc(C(=O)NC3CCN(Cc4ccccc4)CC3)cn2c1N(C)Cc1cc2ccccc2s1	x	x	x	x	-21%	x
O=[N+]([O-])c1ccc2oc(-c3ccccc3)nc2c1	35*	237%	1%	69*	-7%	-22%
